Data as given in PubChem BioAssay AID817 (Emory University Molecular Libraries Screening Center, 2007).
In all, about 140,000 compounds went through this assay and about 300 (0.21%) were called active.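 How the source made its calls: active means z-score above 3 at both the 24 hr and the 30 hr optical density reads; inactive means the rest, inconclusive results apart.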 What follows is part of a selection rich in actives, with near analogues and random picks from the rest.

Experiment: growth rescue of sdo1-depleted yeast, primary screen, S. cerevisiae, bone marrow failure model (AID 817);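 further: z-score against mean and SD of all compound wells on the same plate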
Details: S. cerevisiae sdo1-depleted JHY4D growth rescue, at 10 µM, stronger effect = higher value, pdr5 snq2 efflux-pump mutant strain
[1] = OD600, measured here: growth rescue at 24 h

SMILES	z-score (OD600 30 h)	z-score [1]
CC[C@H]1OC(=O)[C@H](C)[C@@H](O[C@H]2C[C@@](C)(OC)[C@@H](O)[C@H](C)O2)[C@H](C)[C@@H](O[C@@H]2O[C@H](C)C[C@H](N(C)C)[C@H]2O)[C@](C)(O)C[C@@H](C)[C@@H]2N[C@@H](COCCOC)O[C@H]([C@H]2C)[C@]1(C)O	2.24 (inactive)	2.51
Cc1nnnn1/C(=C\c1ccccc1)C(=O)OCC(=O)N1CC2(C)CC1CC(C)(C)C2 (centres undefined)	-1.27 (inactive)	-0.83
CCOc1ccc(C(=O)NC(=S)Nc2ccc(NC(=O)C(C)C)cc2)cc1[N+](=O)[O-]	-0.64 (inactive)	0.38
Fc1ccccc1CNC(=S)Nc1ccc(Cl)cc1	-1.01 (inactive)	-0.89
O=C(N/N=C\c1ccc(Br)cc1)c1ccc(Cn2cccn2)o1	0.87 (inactive)	-0.05
COc1ccc(/C(C)=N/Nc2cc(C(F)(F)F)ccc2Cl)c(OC)c1	-0.18 (inactive)	-0.33
COCCCNC(=O)CNC(=S)N(Cc1cc(OC)c(OC)c(OC)c1)C1CCCC1	1.27 (inactive)	0.62
O=C(Nn1c(-c2ccc(Cl)cc2)nc2ccccc2c1=O)c1cccnc1Cl	0.6 (inactive)	0.56
C[C@@H]1NC(=O)c2cc([N+](=O)[O-])cc(F)c2NCCC[C@@H](C(N)=O)NC(=O)[C@H](CC(N)=O)NC1=O	0.86 (inactive)	0.49
CCN(C(=O)COc1cccnc1[N+](=O)[O-])C1CCS(=O)(=O)C1 (centres undefined)	0.14 (inactive)	0.45
O=C1NC(c2ccccc2)CCC1(Cl)Cl (centres undefined)	0.83 (inactive)	-0.01
Clc1cccc(CN2COc3c(cc(Cl)c4cccnc34)C2)c1	-1.42 (inactive)	1.02
O=C(/C=C/c1ccccc1[N+](=O)[O-])NCC1CCCO1 (centres undefined)	1.67 (inactive)	2.05
C#CCOCCOCCOCCNc1nc(N2CCN(C(=O)[C@H](C(C)C)n3cc(CCO)nn3)CC2)nc(N2CCN(C(=O)[C@H]([C@@H](C)CC)n3cc(CCCN=C(N)N)nn3)CC2)n1	1.22 (inactive)	1.32
O=c1c2sccc2nc(SCc2cc(=O)n3ccccc3n2)n1-c1ccc(Br)cc1	-0.28 (inactive)	0.04
CC(C)CC(CO)N1CCN(C(=O)c2ccc(Cl)cc2Cl)CCC1=O (centres undefined)	0.36 (inactive)	-0.56
CCOc1cc(NC(=S)NCCCOC)c(OCC)cc1NC(=O)c1ccco1	0.22 (inactive)	-0.09
O=C(OCC(=O)c1c[nH]c2ccccc12)c1cccc(O)c1	0 (inactive)	0
CN(C)/C(=N\OC(=O)c1ccccc1)c1nonc1N	-0.17 (inactive)	0.24
Cc1ccccc1C1=NC(C(F)(F)F)(C(F)(F)F)c2c(n(-c3ccc(F)cc3)c(=O)[nH]c2=O)N1	0.91 (inactive)	1.23
CCOc1ccc(S(=O)(=O)N/N=C(\C)c2ccc(Cl)c(Cl)c2Cl)cc1	1.17 (inactive)	1.85
CC(=O)NS(=O)(=O)c1ccc(NC(=O)C2C3C=CC(C3)C2C(=O)O)cc1 (centres undefined)	-0.71 (inactive)	-0.47
COc1cc(OC)nc(S(C)(=O)=O)n1	3.91 (active)	4.26
O=C(CSc1nc2ccccc2c(=O)n1CCCO)N1CCc2ccccc21	-1.29 (inactive)	-0.81
Cc1ccc(/C=N/NC(=O)CNC(=O)COc2ccccc2)o1	1.11 (inactive)	1.1
COc1ccc(C(=O)NNS(=O)(=O)c2ccc(C)cc2)cc1	-0.36 (inactive)	-1.37

SMILES	z-score (OD600 30 h)	z-score [1]
COc1ccc2c(CN3CCN(S(=O)(=O)c4cccs4)CC3)cc(=O)oc2c1	-1.29 (inactive)	-1.27
COC(=O)c1ccc(NC(=O)CSc2nncc3ccc(OC)c(OC)c23)cc1	-1.41 (inactive)	-0.89
COc1ccc(C2=NN(C(=O)c3cccnc3)C(c3ccccc3)C2)cc1 (centres undefined)	-0.64 (inactive)	-0.53
N/C(=N\OC(=O)N1c2ccccc2Sc2ccccc21)c1ccc(Br)cc1	-1.34 (inactive)	-1.41
COc1cc(CC(=O)N/N=C/c2ccccc2)c([N+](=O)[O-])cc1OC	0.66 (inactive)	0.79
CC(C)CNC(=O)CC(NCC(C)C)C(=O)O (centres undefined)	0.7 (inactive)	0.56
CCCCC(NS(=O)(=O)c1ccc(C)cc1)C(=O)Oc1ccc2c3c(c(=O)oc2c1)CCC3 (centres undefined)	3.73 (inactive)	0.78
CC(C)NC(=S)N1CCN(C(c2ccccc2)c2ccccc2)CC1	-1.16 (inactive)	-1.01
Cc1ccc(S(=O)(=O)/N=C(/Nc2ccccn2)c2ccc(Cl)cc2)cc1	-1.04 (inactive)	-0.87
CCCC1OC23CCCCC2C(C#N)(C#N)C1(C#N)C(=N)O3 (centres undefined)	0.28 (inactive)	0.9
COCCn1c(=NC(=O)c2ccccc2[N+](=O)[O-])sc2cc(S(C)(=O)=O)ccc21	-0.84 (inactive)	-0.91
COc1ccccc1-n1c(C)nc2cc(C(=O)NCc3ccc4c(c3)OCO4)ccc21	-0.72 (inactive)	-1.61
CCOC(=O)C(C)Sc1nnc(CSc2nc3nc(C)cc(C)n3n2)o1 (centres undefined)	0.4 (inactive)	0.13
Cc1c(Cl)cccc1NC(=O)Nc1ccc(C(=O)N2CCCC2)cc1	0.9 (inactive)	-0.18
CN(C)C(=O)c1ccc2c(c1)C1C3CCC(C3)C1C(c1ccccc1)N2 (centres undefined)	-0.71 (inactive)	-0.66
CC(C)NC(=S)N1CCN(S(C)(=O)=O)CC1	0.56 (inactive)	0.03
O=C(O)c1ccc(N=NN2CCOCC2)cc1	-0.02 (inactive)	-0.59
COc1ccccc1OCc1ccc(C(=O)N2CCN(C)CC2)o1	0.86 (inactive)	0.24
C=CCc1ccccc1OCC(=O)N/N=C/c1ccccc1OCC	0.63 (inactive)	0.43
COc1ccc(NC(=S)NC2CCS(=O)(=O)C2)cc1 (centres undefined)	-0.13 (inactive)	-0.11
O=C(NC(=O)N1CCOCC1)c1ccccc1	0.99 (inactive)	0.24
CC(Oc1ccccc1F)C(=O)NN (centres undefined)	-0.12 (inactive)	-0.98
COc1cc(OC)nc(NC(=O)CCl)n1	-0.13 (inactive)	-1.15
CC(=O)c1cc(-c2ccccc2)n(CCC(=O)NC2CCCCCC2)c1C	-1.63 (inactive)	-1.27
O=c1[nH]c2ccccc2s1	0.98 (inactive)	1.68
CCOC(=O)N1CCN(CC(=O)c2c(C)[nH]c3ccccc23)CC1	-0.21 (inactive)	-1.53
